Compound activity from PubChem BioAssay.
HDAC3 inhib: HDAC3 deacetylase inhibitors, primary screen, biochemical, fluorescence, cell-free homogeneous; inhibition, % at 8.3 µM; AID 2718, 2010; hit rate 0.15% among 320,000; Histone deacetylase 3 (Homo sapiens), O15379; recombinant HDAC3, fluorogenic peptide/trypsin coupled; in the data active = inhibition above about 26%, passing the limit was not always enough; inconclusive = no clear call, values can overlap the other calls
Target sequence (O15379 whole entry, looked up): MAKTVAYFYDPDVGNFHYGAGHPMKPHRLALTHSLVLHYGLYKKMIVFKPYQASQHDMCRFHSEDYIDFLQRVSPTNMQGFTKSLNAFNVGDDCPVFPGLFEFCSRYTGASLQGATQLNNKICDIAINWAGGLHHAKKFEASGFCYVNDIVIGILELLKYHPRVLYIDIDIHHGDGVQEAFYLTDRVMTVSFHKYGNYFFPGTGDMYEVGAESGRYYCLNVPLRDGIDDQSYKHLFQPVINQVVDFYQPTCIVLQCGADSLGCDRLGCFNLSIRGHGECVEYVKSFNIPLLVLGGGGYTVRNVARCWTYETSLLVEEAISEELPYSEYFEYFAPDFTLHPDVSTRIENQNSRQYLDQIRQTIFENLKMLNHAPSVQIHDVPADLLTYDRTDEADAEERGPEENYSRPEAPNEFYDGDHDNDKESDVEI
V-ATPase pH: regulators of yeast V-ATPase proton pumping, primary screen, pHLuorin cytosolic pH fluorescence; AID 504577, 2011; hit rate 0.37% among 350,000; S. cerevisiae; response, % at 10 µM; in the data active = response mostly above about 7.3%, no sharp cut-off; inactive = mostly below about 5.4%; note: actives read high
MIN6 prolif: inducers of MIN6 beta-cell proliferation, primary screen, ATP luminescence, uHTS | hit rate 0.29% among 330,000 | proliferation, % at 10 µM | MIN6 cells proliferation, ATPlite luminescence, 48 h; cells starved in 0.2% serum; 100% = growth in 10% serum | AID 2380, 2010;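 active = compounds whose signal lies at least 3.5 SD above the mean of all wells on their plate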;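 note: 0% = DMSO-treated cells in low-serum medium and 100% = 10% serum control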
Rtt109 Vps75: inhibitors of C. albicans Rtt109/Vps75 HAT, primary screen, biochemical, ThioGlo CoA-SH fluorescence, plate reader; purified Rtt109/Vps75, 4 h; Histone acetyltransferase RTT109 (Candida albicans (strain SC5314 / ATCC MYA-2876)), …; inhibition, % at 34.9 µM; AID 540336, 2011; hit rate 0.16% among 330,000;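 active = inhibition of at least 50% in every replicate; inconclusive = best replicate reaches 50% inhibition but some replicates fall short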
DAGLB inhibitor: DAGLB lipase inhibitors, primary screen, biochemical, fluorescence, HTS. Diacylglycerol lipase-beta (Homo sapiens), Q8NCG7. HEK293T DAGLB membrane lysate, EnzChek fluorogenic substrate. inhibition, % at 5.17 µM. hit rate 0.059% among 340,000. AID 504411, 2011; in the data active = inhibition above about 34%;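 note: 0% = enzyme with vehicle and 100% = wells lacking enzyme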
* hit, by the source's call; i = inactive; ? = inconclusive; . = not tested or not shown; + = active, no number. Most compounds without a hit are left out; they make up all but 0.96% or so of the library.

SMILES	HDAC3 inhib	V-ATPase pH	MIN6 prolif	Rtt109 Vps75	DAGLB inhibitor
CC(C)c1cc(N2CCC(=O)NC2=O)cc(C(=O)O)c1O	-15	-5	0	-3	1
O=C1C=C(c2ccc(-c3ccccc3)cc2)C[C@@H](c2ccc(F)cc2)C1	-10	-2	-4	-1	0
O=C(/C=C/c1cccc(Cl)c1)NCc1ccccc1	-6	-4	-4	4	-1
COc1ccc(C(=O)OCc2c(C)noc2C)cc1	-5	7	-3	-2	-1
CN(C(=O)COC(=O)c1cncc(Br)c1)C1CCCCC1	4	2	-3	12	0
CCN(Cc1ccccc1)C(=O)Cn1c(=O)oc2ccccc21	-1	-2	-3	-12	-5
O=C(CNC(=O)c1ccncc1)N/N=C/c1cccc([N+](=O)[O-])c1	2	6	3	51*	0
Cc1cccc(C)c1Nc1nnc(SCC(=O)c2ccc(Br)s2)s1	27*	2	-5	-3	1
COc1ccc(N(C(=O)CCl)C(C(=O)NC2CCCCC2)c2cccnc2)cc1 (stereo not given)	-4	15*	0	-8	6
CCCOc1ccc(/C(O)=C2/C(=O)C(=O)N(CCOC)C2c2cccnc2)cc1 (stereo not given)	-2	.	-4	.	.
Cc1ccc(C(=O)OCC(=O)NCc2cccs2)c(C)c1	-2	-1	4	-12	-7
Nc1cc(OC(=O)c2ccc(F)cc2)nn1S(=O)(=O)c1ccccc1	59*	0	-2	-6	2
CCOC(=O)c1oc2ccccc2c1NC(=O)COc1ccc(F)cc1	-4	0	9.7*	3	-11
Cc1ccc(C2OC34CCCCCC3C(C#N)(C(=N)O4)C2(C#N)C#N)cc1 (stereo not given)	-11	1	9.0*	-2	-4
CCc1sc(C(=O)Nc2ncccc2O)cc1C	76*	-4	-4	-6	0
CCCCCC(=O)N1CCCCC1	-4	2	-1	0	-2
Cc1onc(-c2ccccc2Cl)c1-c1nc(-c2ccncc2)no1	0	21*	-4	1	0
COC(=O)C1=C(C)N(Cc2ccc(OC)c(OC)c2)C(=O)C1	-1	-1	0	0	-3
COc1ccc(NC(=O)CNS(=O)(=O)c2cccs2)c(OC)c1	-4	4	1	63*	2
COc1ccc(NCc2nnc(SCC(=O)c3ccc(OC)cc3)o2)cc1	41*	10	-6	-4	1
CCOc1ccc(C2NC(=O)C(C#N)=C(S)N2c2ccc(OC)cc2)cc1OC (stereo not given)	3	2	0	144*	2
COc1cc(/C=N/N2CCN(Cc3ccc(Cl)cc3)CC2)cc(Br)c1O	9	-2	-2	-7	-2
COC(=O)COc1ccc(-c2ccccc2)cc1C=O	-4	1	-5	-26	-1
Cc1cccc(N2CN(Cc3cccnc3)CNC2=S)c1	0	16*	4	7	-1
CN(C)CCN1C(=O)C(=O)/C(=C(/O)c2ccc(S(=O)(=O)N3CCOCC3)cc2)C1c1ccc(Br)cc1 (stereo not given)	15	-2	-1	27	0
SMILES	HDAC3 inhib	V-ATPase pH	MIN6 prolif	Rtt109 Vps75	DAGLB inhibitor
CCN(CC)C(=O)C1CCCN(c2ccc([N+](=O)[O-])cc2[N+](=O)[O-])C1 (stereo not given)	2	4	-2	2	1
COC(=O)C(/C=N/OCc1ccc([N+](=O)[O-])cc1)NC(=O)c1ccccc1 (stereo not given)	44*	5	1	-7	0
C=CCOC(=O)/C=C/C(=O)NC(N)=O	-4	-2	11*	16	-1
COc1ccc(Cl)c2sc(N(CCN(C)C)C(=O)CCS(=O)(=O)c3ccc(C)cc3)nc12	7	0	1	1	1
COc1ccc(C(=O)OCc2nnc(-c3ccccc3)o2)cc1S(=O)(=O)N1CCOCC1	-4	-3	-6	0	1
CC(C)[C@H](NC(=O)[C@H](CCCN=C(N)N)NC(=O)NC(Cc1ccccc1)C(=O)O)C(=O)NC(C=O)CCCN=C(N)N (stereo not given in full)	84*	-1	-1	-1	2
COc1cc(/C=N/n2cnnc2)ccc1OC(=O)c1ccco1	27*	1	0	.	2
COCCn1c(SC)nnc1-c1c[nH]c2ccccc12	8	-5	1	-3	-1
CN(CC(=O)Nc1ccc(F)cc1)C(=O)CSc1nc2ncc(Cl)cc2[nH]1	2	74*	2	-1	4
O=C(O)CSc1c(-c2ccccc2)[nH]c2ccccc12	0	17*	-1	-4	3
Cc1cc2oc(=O)cc(Cn3ccnc3)c2cc1C	5	1	-1	10	-1
O=S(=O)(Nc1ccc(O)c(Sc2nc3ccccc3s2)c1)c1ccc(F)cc1	5	3	-4	11	-4
COc1ccc(Br)cc1CN(C)C(C)C(=O)Nc1cccc(C(C)=O)c1 (stereo not given)	?	4	0	53*	-13
Cc1cc(C(=O)N2C(C)CCCC2C)no1 (stereo not given)	0	-2	-1	-1	-2
CCOc1cc(-n2cnnn2)c(OCC)cc1NC(=O)c1cnccn1	0	-5	-4	3	0
Cc1ccc(-n2nnnc2SCC(=O)c2c(N)n(C3CC3)c(=O)[nH]c2=O)cc1	-10	748*	-3	3	0
CCC(/C=C1\Sc2ccc(OC)cc2N1CCO)=C\c1sc2ccc(OC)cc2[n+]1CCO	?	-3	-3	114*	11
CCCCOc1ccc(C2C(C(=O)c3ccc(C)o3)=C(O)C(=O)N2Cc2ccco2)cc1 (stereo not given)	6	0	-4	56*	20
Cc1cccc(C)c1NC(=O)C1CCN(S(C)(=O)=O)CC1	-9	5	-4	2	3
C#CCOCCOCCOCCNc1nc(N2CCN(C(=O)CCCCCCCCCCNC(=O)[C@H](CCCCN)n3cc(C)nn3)CC2)nc(N2CCN(C(=O)CCCCCCCCCCNC(=O)[C@@H]([C@H](C)CC)n3cc(CCCCCN)nn3)CC2)n1	31*	-1	-8	?	3
O=C(Nc1ccc(Cl)c(S(=O)(=O)N2CCCCC2)c1)C1=COCCO1	-1	-9	0	52*	-1
COc1ccc(N2CCN(C(=O)COC(=O)CCS(=O)(=O)c3ccc(C)cc3)CC2)cc1	-3	15*	3	-4	1
O=C1CCC(C(=O)N2CCCCO2)CN1CCc1ccc(Cl)cc1 (stereo not given)	1	-3	1	-3	-1
